# Reference: PubChem BioAssay (NCATS)
# Inconclusive results are not listed. A call without a number means that no potency is given here. A number with no mark means an inactive call. Active and inactive are the calls of the source. Calls come from the whole dose curve; as a rule, active = well fitted curve in the direction sought with a large enough effect; inconclusive = small, poorly fitted or top-dose-only effect, or another doubt; inactive = no such curve, though single readings can be large; an effect the other way counts as inactive or inconclusive.
# Test system: not listed separately
# Assay: HepG2 viability counterscreen (readout 1: protease activity) against the NCATS DSHEA and TCM libraries (AID 1794841);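 note: cells exposed to compounds for about 24 h before the protease read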
# Conditions: qHTS concentration series; series mostly up to 27.3 µM
# Outline: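 1,000 HepG2 cells/well, 4 h attach; compounds ~24 h, 37C/5% CO2. Readout 1: GF-AFC 25 uM final, 30 min, fluorescence 380/510 nm. Readout 2: CellTiter-Glo, 30 min RT, luminescence.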
SMILES,outcome,"activity change, negative = inhibition"
O=C(/C=C/c1ccc(O)c(O)c1)O[C@@H]1CC(C(=O)O)=C[C@@H](O)[C@H]1O,inactive,–
CC(C)=CCCC(C)(OC1OC(COC2OC(CO)C(O)C2O)C(O)C(O)C1O)C1CCC2(C)C1C(O)CC1C3(C)CCC(OC4OC(CO)C(O)C(O)C4OC4OC(CO)C(O)C(O)C4O)C(C)(C)C3CCC12C (centres undefined),inactive,–
CC[C@H](CC[C@@H](C)[C@H]1CCC2C3CCC4C[C@@H](O)CC[C@]4(C)C3CC[C@@]21C)C(C)C (some centres undefined),inactive,–
O=C(O)CC(O)(C(=O)O)C(O)C(=O)O (centres undefined),inactive,–
CCCCCC(=O)CC,inactive,–
C=C1CC[C@H](O)C/C1=C\C=C1/CCC[C@]2(C)[C@@H]([C@H](C)CC[C@H](C)C(C)C)CC[C@@H]12,inactive,–
CC1(C)C2CCC1(C)C(O)C2 (centres undefined),inactive,–
O[C@@H]1[C@@H](O)[C@H](OC/C=C/c2ccccc2)O[C@H](CO[C@@H]2OC[C@H](O)[C@H](O)[C@H]2O)[C@H]1O,inactive,–
CC(=O)O[C@H]1[C@H](O[C@H]2CC[C@]34C[C@]35CC[C@]3(C)[C@@H]([C@@]6(C)CC[C@@H](C(C)(C)O)O6)[C@@H](O)C[C@@]3(C)[C@@H]5C[C@H](O[C@@H]3O[C@H](CO)[C@@H](O)[C@H](O)[C@H]3O)[C@H]4C2(C)C)OC[C@@H](O)[C@@H]1O,inactive,–
OCC1=C[C@@H](O)[C@@H]2C=CO[C@@H](OC3O[C@H](CO)[C@@H](O)[C@H](O)[C@H]3O)[C@H]12 (some centres undefined),inactive,–
CCCCCCCCCC=O,inactive,–
CC(=O)OC1CC2CCC1(C)C2(C)C (centres undefined),inactive,–
CC(C)=CCCC(C)=CCCC(C)=CCCC=C(C)CCC=C(C)CCC=C(C)C,inactive,–
CCCCCCCCCCCCCCCCCCCCCCCCCCCCCCO,–,5.84% [at 3.42 µM]
CC(C)c1ccc(C=O)cc1,inactive,–
O=Cc1ccccc1O,inactive,–
CC/C=C\C/C=C\C/C=C\C/C=C\CCCCC(=O)O,–,-7.13% [at 3.42 µM]
C=C1C[C@@]23CC[C@H]4[C@@](C)(CCC[C@@]4(C)C(=O)O[C@@H]4O[C@H](CO)[C@@H](O)[C@H](O)[C@H]4O)[C@@H]2CC[C@]1(O[C@@H]1O[C@H](CO)[C@@H](O)[C@H](O[C@@H]2O[C@H](CO)[C@@H](O)[C@H](O)[C@H]2O)[C@H]1O[C@@H]1O[C@@H](C)[C@H](O)[C@@H](O)[C@H]1O)C3,inactive,–
C=C1C[C@]23CC[C@H]4[C@@](C)(CCC[C@@]4(C)C(=O)O)[C@@H]2CC[C@@]1(O[C@@H]1O[C@H](CO)[C@@H](O)[C@H](O)[C@H]1O[C@@H]1O[C@H](CO)[C@@H](O)[C@H](O)[C@H]1O)C3,inactive,–
Cc1ccc(C(C)C)cc1,inactive,–
Cc1ncc(COP(=O)(O)O)c(C)c1O,inactive,–
OCCc1ccc(O)cc1,inactive,–
CN(CC(=O)O)C(=N)N,inactive,–
COc1ccc(C(=O)O)cc1,inactive,–
CC(C)(O)[C@@H]1CC[C@](C)([C@@H]2[C@H](O)C[C@]3(C)C4C[C@@H](O[C@H]5O[C@@H](CO)[C@H](O)[C@@H](O)[C@@H]5O)C5C(C)(C)[C@H](O[C@H]6OC[C@H](O)[C@@H](O)[C@@H]6O)CC[C@]56CC46CC[C@@]23C)O1 (some centres undefined),inactive,–
C=CC(=C)CCC=C(C)C,inactive,–
CC1=CCC(O)(C(C)C)CC1 (centres undefined),inactive,–
CCCCCC/C=C\CCCCCCCC(=O)O,inactive,–
CC(C)=CCC[C@](C)(O[C@@H]1O[C@H](CO)[C@@H](O)[C@H](O)[C@H]1O)[C@H]1CC[C@]2(C)[C@@H]1[C@H](O)C[C@@H]1[C@@]3(C)CC[C@H](O)C(C)(C)[C@@H]3[C@@H](O[C@@H]3O[C@H](CO)[C@@H](O)[C@H](O)[C@H]3O[C@@H]3O[C@@H](C)[C@H](O)[C@@H](O)[C@H]3O)C[C@]12C,inactive,–
C[C@@H]1O[C@@H](OC[C@H]2OC(Oc3c(-c4ccc(O)c(O)c4)oc4cc(O)cc(O)c4c3=O)[C@H](O)[C@@H](O)[C@@H]2O)[C@H](O)[C@H](O)[C@H]1O (some centres undefined),inactive,–

# Biological target: Glutathione peroxidase 1 (Homo sapiens) (UniProt P07203)
# Sequence (P07203 whole entry, looked up): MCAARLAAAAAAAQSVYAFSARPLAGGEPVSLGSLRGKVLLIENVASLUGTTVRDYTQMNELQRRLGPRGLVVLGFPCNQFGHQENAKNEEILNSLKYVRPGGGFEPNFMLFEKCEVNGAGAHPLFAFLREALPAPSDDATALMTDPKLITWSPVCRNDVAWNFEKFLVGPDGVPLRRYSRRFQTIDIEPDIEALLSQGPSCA
# Assay: Primary qHTS Assay for Inhibitors of Recombinant Selenoprotein Glutathione Peroxidase 1 (GPX1) (AID 1845191); note: nearly all actives have a fitted effect of over 65% in size
# Conditions: recombinant GPX1, GR-coupled NADPH fluorescence, 15 min; series mostly up to 48.8 µM
# Outline: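 NADPH consumption tracked by fluorescence at 340/450 nm between t=0 and t=15 min, room temperature. Final mix: 10 nM GPX1, 100 nM glutathione reductase, 1 mM GSH, 0.5 mM NADPH, 0.5 mM cumene hydroperoxide, 0.01% BSA; 30 min compound–enzyme preincubation.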
row,SMILES,Potency
1,CC1(C)C2CCC1(C)C(O)C2 (centres undefined),inactive
2,CC(=O)OC1CC2CCC1(C)C2(C)C (centres undefined),inactive
3,CC(C)=CCCC(C)=CCCC(C)=CCCC=C(C)CCC=C(C)CCC=C(C)C,inactive
4,Cc1ncc(COP(=O)(O)O)c(C)c1O,inactive
5,CCCCCC/C=C\CCCCCCCC(=O)O,inactive

# Biological target: Phospholipid hydroperoxide glutathione peroxidase GPX4 (Homo sapiens) (UniProt P36969)
# Sequence (P36969 whole entry, looked up): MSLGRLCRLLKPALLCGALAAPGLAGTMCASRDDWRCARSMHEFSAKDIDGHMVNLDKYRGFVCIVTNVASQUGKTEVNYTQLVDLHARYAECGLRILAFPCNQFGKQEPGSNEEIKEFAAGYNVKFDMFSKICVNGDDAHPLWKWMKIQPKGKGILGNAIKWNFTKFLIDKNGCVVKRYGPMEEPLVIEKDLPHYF
# Assay: Primary qHTS Assay for Inhibitors of Recombinant Selenoprotein Glutathione Peroxidase 4 (GPX4) (AID 1845192); note: nearly all actives have a fitted effect of over 65% in size; note: potency is the fitted concentration of half-maximal effect
# Conditions: recombinant GPX4, GR-coupled NADPH fluorescence, 15 min; series mostly up to 50 µM
# Outline: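 NADPH consumption followed by fluorescence at 340/450 nm, t=0 and after 15 min at room temperature. Reaction started with cumene hydroperoxide (0.5 mM final) after 30 min compound–GPX4 preincubation; final 200 nM GPX4, 100 nM GR, 1 mM GSH, 0.5 mM NADPH.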
row,SMILES,Potency
1,CC1(C)C2CCC1(C)C(O)C2 (centres undefined),inactive
2,CC(=O)OC1CC2CCC1(C)C2(C)C (centres undefined),inactive
3,Cc1ncc(COP(=O)(O)O)c(C)c1O,inactive
4,CCCCCC/C=C\CCCCCCCC(=O)O,14.1 µM (active)

# Biological target: Cytochrome P450 3A4 (Homo sapiens) (UniProt P08684)
# Sequence (P08684 whole entry, looked up): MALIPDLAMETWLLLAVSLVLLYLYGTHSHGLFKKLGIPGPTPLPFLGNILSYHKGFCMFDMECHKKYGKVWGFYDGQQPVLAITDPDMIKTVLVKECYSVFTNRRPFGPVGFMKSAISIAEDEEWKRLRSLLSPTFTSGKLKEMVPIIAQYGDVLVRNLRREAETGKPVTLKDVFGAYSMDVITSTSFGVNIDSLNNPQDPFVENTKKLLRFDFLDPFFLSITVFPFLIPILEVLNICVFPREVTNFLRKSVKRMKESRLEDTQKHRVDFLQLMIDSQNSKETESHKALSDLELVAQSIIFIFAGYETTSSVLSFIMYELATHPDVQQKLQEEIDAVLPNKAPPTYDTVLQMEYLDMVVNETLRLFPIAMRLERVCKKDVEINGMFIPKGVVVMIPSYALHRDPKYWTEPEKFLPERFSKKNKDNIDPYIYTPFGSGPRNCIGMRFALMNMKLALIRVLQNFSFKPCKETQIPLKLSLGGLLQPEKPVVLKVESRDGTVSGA
# Assay: qHTS for inhibitors of CYP3A4 against the NCATS DSHEA and TCM libraries (AID 1919971); note: potency is the fitted concentration of half-maximal effect;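 for activity change, negative = inhibition: inhibition lowers luminescence from luciferin made by CYP3A4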
# Conditions: recombinant CYP3A4 enzyme activity, luminescence qHTS; series mostly up to 34.1 µM
# Outline: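 Substances were tested against enzyme with a pro-luciferin substrate; minus-enzyme wells served as background. After NADPH-initiated oxidation (30-45 min, RT), light was generated with P450-Glo reagent.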
SMILES,Potency,"activity change, negative = inhibition"
O=C(/C=C/c1ccc(O)c(O)c1)O[C@@H]1CC(C(=O)O)=C[C@@H](O)[C@H]1O,inactive,–
CC(C)=CCCC(C)(OC1OC(COC2OC(CO)C(O)C2O)C(O)C(O)C1O)C1CCC2(C)C1C(O)CC1C3(C)CCC(OC4OC(CO)C(O)C(O)C4OC4OC(CO)C(O)C(O)C4O)C(C)(C)C3CCC12C (centres undefined),inactive,–
CC[C@H](CC[C@@H](C)[C@H]1CCC2C3CCC4C[C@@H](O)CC[C@]4(C)C3CC[C@@]21C)C(C)C (some centres undefined),inactive,–
O=C(O)CC(O)(C(=O)O)C(O)C(=O)O (centres undefined),inactive,–
CCCCCC(=O)CC,inactive,–
C=C1CC[C@H](O)C/C1=C\C=C1/CCC[C@]2(C)[C@@H]([C@H](C)CC[C@H](C)C(C)C)CC[C@@H]12,15.8 µM (active),–
CC1(C)C2CCC1(C)C(O)C2 (centres undefined),inactive,–
O[C@@H]1[C@@H](O)[C@H](OC/C=C/c2ccccc2)O[C@H](CO[C@@H]2OC[C@H](O)[C@H](O)[C@H]2O)[C@H]1O,inactive,–
CC(=O)O[C@H]1[C@H](O[C@H]2CC[C@]34C[C@]35CC[C@]3(C)[C@@H]([C@@]6(C)CC[C@@H](C(C)(C)O)O6)[C@@H](O)C[C@@]3(C)[C@@H]5C[C@H](O[C@@H]3O[C@H](CO)[C@@H](O)[C@H](O)[C@H]3O)[C@H]4C2(C)C)OC[C@@H](O)[C@@H]1O,inactive,–
OCC1=C[C@@H](O)[C@@H]2C=CO[C@@H](OC3O[C@H](CO)[C@@H](O)[C@H](O)[C@H]3O)[C@H]12 (some centres undefined),inactive,–
CCCCCCCCCC=O,inactive,–
CC(=O)OC1CC2CCC1(C)C2(C)C (centres undefined),inactive,–
CC(C)=CCCC(C)=CCCC(C)=CCCC=C(C)CCC=C(C)CCC=C(C)C,inactive,–
CCCCCCCCCCCCCCCCCCCCCCCCCCCCCCO,–,9.22% [at 4.27 µM]
CC(C)c1ccc(C=O)cc1,inactive,–
O=Cc1ccccc1O,inactive,–
CC/C=C\C/C=C\C/C=C\C/C=C\CCCCC(=O)O,–,5.33% [at 4.27 µM]
C=C1C[C@@]23CC[C@H]4[C@@](C)(CCC[C@@]4(C)C(=O)O[C@@H]4O[C@H](CO)[C@@H](O)[C@H](O)[C@H]4O)[C@@H]2CC[C@]1(O[C@@H]1O[C@H](CO)[C@@H](O)[C@H](O[C@@H]2O[C@H](CO)[C@@H](O)[C@H](O)[C@H]2O)[C@H]1O[C@@H]1O[C@@H](C)[C@H](O)[C@@H](O)[C@H]1O)C3,inactive,–
C=C1C[C@]23CC[C@H]4[C@@](C)(CCC[C@@]4(C)C(=O)O)[C@@H]2CC[C@@]1(O[C@@H]1O[C@H](CO)[C@@H](O)[C@H](O)[C@H]1O[C@@H]1O[C@H](CO)[C@@H](O)[C@H](O)[C@H]1O)C3,inactive,–
Cc1ccc(C(C)C)cc1,inactive,–
Cc1ncc(COP(=O)(O)O)c(C)c1O,inactive,–
OCCc1ccc(O)cc1,inactive,–
CN(CC(=O)O)C(=N)N,inactive,–
COc1ccc(C(=O)O)cc1,inactive,–
CC(C)(O)[C@@H]1CC[C@](C)([C@@H]2[C@H](O)C[C@]3(C)C4C[C@@H](O[C@H]5O[C@@H](CO)[C@H](O)[C@@H](O)[C@@H]5O)C5C(C)(C)[C@H](O[C@H]6OC[C@H](O)[C@@H](O)[C@@H]6O)CC[C@]56CC46CC[C@@]23C)O1 (some centres undefined),inactive,–
C=CC(=C)CCC=C(C)C,inactive,–
CC1=CCC(O)(C(C)C)CC1 (centres undefined),inactive,–
CCCCCC/C=C\CCCCCCCC(=O)O,inactive,–
CC(C)=CCC[C@](C)(O[C@@H]1O[C@H](CO)[C@@H](O)[C@H](O)[C@H]1O)[C@H]1CC[C@]2(C)[C@@H]1[C@H](O)C[C@@H]1[C@@]3(C)CC[C@H](O)C(C)(C)[C@@H]3[C@@H](O[C@@H]3O[C@H](CO)[C@@H](O)[C@H](O)[C@H]3O[C@@H]3O[C@@H](C)[C@H](O)[C@@H](O)[C@H]3O)C[C@]12C,inactive,–
C[C@@H]1O[C@@H](OC[C@H]2OC(Oc3c(-c4ccc(O)c(O)c4)oc4cc(O)cc(O)c4c3=O)[C@H](O)[C@@H](O)[C@@H]2O)[C@H](O)[C@H](O)[C@H]1O (some centres undefined),inactive,–
